The list is not random: actives were taken first. Their share in the collection is about 5.5%.
Mito fusion yeast = inhibitors of mitochondrial division or activators of mitochondrial fusion; S. cerevisiae fusion-defective mutant growth rescue, CellTiterGlo 48 h; actives 0.23% (n = 320,000); AID 485298; Potency, µM (highest dose often 46.1 µM), inactives show at the top dose growth rescue (activation), most hits filed as activators; further: % of control where 0% means no effect; nearly all actives have a fitted effect of over 45% in size
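Growth-rescue viability read-out: after 48 h at the non-permissive 37C in glycerol/ethanol YPEG, yeast mitochondrial fusion mutants are measured by CellTiterGlo luminescence; compounds (23 nl pinned per well) restoring growth score as division inhibitors or fusion activators.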
BCR signal inh = chronic active BCR signaling inhibition; Potency, µM (doses to about 46.1 µM), for inactives: top-dose activity change, negative = inhibition, most hits filed as inhibitors; actives 0.05% (n = 340,000); ABC-DLBCL IkBa-CBG/CBR reporter, luminescence ratio, 4 h; active means well fitted inhibition curve with a large enough effect in the signal ratio, with a control signal flat, not every such curve was filed as active; inconclusive means small, poorly fitted or top-dose-only effect, or effect the other way, or a change in a side signal; the % refers to the signal ratio;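 further: plate controls were basal doxycycline-induced cells for no effect and cells given 10 µM MG132 for full effect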
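Doxycycline induced both beetle luciferases in TMD8 lymphoma cells; IKK-driven degradation limits the IkappaBalpha-fused green signal, while red luminescence normalises for cell number and nonspecific effects. Compounds tested up to 46 uM, 4 hrs.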
uPA surface inh = blocks generation of uPA at the cell surface; cell surface uPA generation assay, qHTS; Potency, µM (top dose mostly 38.3 µM), inactives show at the highest dose activity change, negative = inhibition, usual class: inhibitors; actives 0.31% (n = 330,000); AID 540303; active means well fitted inhibition curve with a large enough effect; inconclusive means small, poorly fitted or top-dose-only effect; inactive means no such curve, though single readings can be large or run the other way; tested in mouse RAW 264.7 cells; further: on the % scale 0 is the no-effect control and ±100 the full control effect; nearly all actives have a fitted effect of over 55% in size
VP16 counter = Gal4-VP16 reporter inhibition counter-screen; Potency, µM (series often up to 53.6 µM), for the others: at the top dose activity, negative = inhibition, actives largely listed as inhibitors; Drosophila S2 Gal4-VP16 UAS-luciferase, luminescence, 20 h; actives 3.5% (n = 310,000); AID 2546;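 further: Gal4-VP16 expression switched on by copper sulfate through the metallothionein promoter; on the % scale 0 is the no-effect control and ±100 the full control effect; nearly all actives have a fitted effect of over 50% in size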
Integrin act MD = integrin-mediated muscular dystrophy alleviation activation | alpha7betagal myoblasts, beta-gal FDG fluorescence, 48 h | Potency, µM (titrated, usually from 38.3 µM), for inactives: at the top dose activation, usual class: activators | actives 0.064% (n = 350,000);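 further: 100% = response of the positive control SU9516; nearly all actives have a fitted effect of over 60% in size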
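alpha7betagal+/- myoblasts (passage 13, 250/well) treated 48 h at 37C with compounds at 1:260 dilution of DMSO stock. Lysed, then beta-galactosidase activity read as FDG fluorescence (ex 480/em 540) after 30 min, with pre-read for autofluorescence.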
RORg inh = inhibitors of mouse ROR gamma transcriptional activity. P51450. Drosophila S2 Gal4-RORgamma UAS-luciferase reporter, 20 h. Potency, µM (series often up to 53.6 µM), for inactives: at the highest dose activity change, negative = inhibition, actives largely listed as inhibitors. actives 5.4% (n = 310,000). AID 2551; further: on the % scale 0 is the no-effect control and ±100 the full control effect; nearly all actives have a fitted effect of over 60% in size
Target sequence (P51450 whole entry, looked up, the tested form may be a part): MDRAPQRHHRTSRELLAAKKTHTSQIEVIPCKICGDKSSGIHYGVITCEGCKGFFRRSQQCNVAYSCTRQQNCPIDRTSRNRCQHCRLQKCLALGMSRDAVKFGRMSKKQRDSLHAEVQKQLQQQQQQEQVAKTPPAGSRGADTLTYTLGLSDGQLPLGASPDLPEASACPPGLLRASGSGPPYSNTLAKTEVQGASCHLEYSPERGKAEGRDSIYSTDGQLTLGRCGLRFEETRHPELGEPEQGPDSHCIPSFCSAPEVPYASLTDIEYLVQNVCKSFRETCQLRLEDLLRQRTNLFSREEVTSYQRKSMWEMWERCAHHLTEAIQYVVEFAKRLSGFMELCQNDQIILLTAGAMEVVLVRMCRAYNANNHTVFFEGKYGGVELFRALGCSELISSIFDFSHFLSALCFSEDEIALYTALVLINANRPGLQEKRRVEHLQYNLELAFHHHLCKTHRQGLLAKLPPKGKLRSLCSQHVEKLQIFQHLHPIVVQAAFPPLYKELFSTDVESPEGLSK
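Drosophila S2 cells stably expressing Gal4-DBD/mouse RORγ fusion under metallothionein promoter plus UAS-luciferase; compound 1 h, then 700 uM CuSO4 induction for 20 h at ambient temperature; inhibition read as reduced luminescence.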
Active calls of the source: *; ? = inconclusive; nt = no result shown; [ ] = another dose, or the depositor's remark. Unless noted, the call rests on the fitted dose curve; in most records, active means well fitted curve in the direction sought with a large enough effect; inconclusive means small, poorly fitted or top-dose-only effect, or another doubt; inactive means no such curve, though single readings can be large; an effect the other way counts as inactive or inconclusive. Potency means the concentration at half of the fitted maximal effect.

SMILES	Mito fusion yeast	BCR signal inh	uPA surface inh	VP16 counter	Integrin act MD	RORg inh
Cc1cccc(-c2noc(CN(C(=O)C(c3ccccc3)c3ccccc3)C(C)C)n2)c1	-3%	16%	?	-11%	-29%	1%
CC(=O)OC[C@]12CCC(C)=C[C@H]1O[C@@H]1[C@H](O)[C@@H](OC(C)=O)[C@@]2(C)[C@]12CO2	-123%	?	-75%	0.0016µM*	-51%	0.032µM*
Cc1cccc(-n2ncc3c(NCc4cccnc4)ncnc32)c1	4%	12%	?	-28%	-12%	25%
CC1CC(=O)O1 (stereo not given)	nt	nt	nt	-4%	nt	-6%
C/C1=C\[C@@H](C)C/C=C/[C@H]2[C@@H]3O[C@]3(C)[C@@H](C)[C@H]3[C@H](Cc4c[nH]c5ccccc45)NC(=O)[C@]32C(=O)/C=C/C(=O)[C@@H]1O	-19%	?	0.79µM*	11µM*	-51%	5.6µM*
CN(C)c1ccc(C(=O)N/N=C/C23CC[C@@H](O)CC2(O)CC[C@@H]2[C@@H]3CCC3(C)C(C4=CC(=O)OC4)CCC23O)cc1 (stereo not given in full)	-3%	5%	22%	2%	7%	-18%
CC(=O)[C@H]1CCC2C3CC[C@H]4C[C@H](O)CC[C@]4(C)C3CC[C@@]21C (stereo not given in full)	5.2µM*	nt	nt	nt	nt	nt
CCOCCCn1c(N)c(C(=O)Nc2sc3c(c2C(=O)OC)CCCC3)c2nc3ccccc3nc21	10%	8%	10%	11µM*	12%	?
CC1=C(C(=O)O)N2C(=O)C(NC(=O)c3nn(C)cc3[N+](=O)[O-])C2SC1 (stereo not given)	1%	-2%	-4%	-3%[10 µM]	1%	-8%
